In test [1] the test system is MILI (PIWIL2) piRISC loaded with piRNA #1 (26 nt). Kind of test: pre-steady-state target cleavage rate (min^-1); guide: piRNA #1 5'p-UGAGGUAGUAGGUUGUAUAGUAUCCA; higher = faster piRNA-guided slicing of the target. Conditions: auxiliary factor: 500 nM mouse GTSF1. The method, boiled down:
(§1)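 The method was Cleave-'n-Seq, in which uncleaved targets from a transcribed, DNA-blocked target RNA library were sequenced after exposure to active affinity-purified piRISC carrying one synthetic guide, with or without GTSF1 partner protein. Reactions contained 0.1 nM library, 1 nM piRISC and, where present, 500 nM GTSF1 in HEPES–potassium acetate buffer at 33 °C for 0–8 or 0–960 min. Reads were normalised to depth and to weakly complementary targets, three trials were pooled, and k3 was capped at 0.0001 min^-1. The pre-steady-state cleavage rate came from a burst-and-steady-state fit.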

The subject of test [2] is EfPiwi piRISC loaded with piRNA #1 (26 nt). Kind of test: pre-steady-state target cleavage rate (min^-1); auxiliary factor: 500 nM Ephydatia muelleri Gtsf1; guide: piRNA #1 5'p-UGAGGUAGUAGGUUGUAUAGUAUCCA; MIWI and MILI are mouse PIWI proteins and EfPiwi is from a freshwater sponge; tags in brackets are library labels; higher = faster piRNA-guided slicing of the target. A digest of the protocol: as §1

± gives the standard deviation.

Regarding GGAGACGUAUCUAUACAACCUACUACCUCA, the “pre-steady-state target cleavage rate” value in test [1] amounted to 0.156 ± 0.015; in test [2] it was 0.00913 ± 0.0041.
For GGAGACCUUACUAAACAACCUACUACCUCA the same measures were 0.112 ± 0.012 and 0.00463 ± 0.0036.
The corresponding values for GGAGUGGAGUACUAUACAACCUACUACCUCA are 0.153 ± 0.0099 and 0.0116 ± 0.0055.
For GGAGAGCAUACUAUACAACCUACUACCUCA the same measures were 0.188 ± 0.015 and 0.0285 ± 0.012.
As for GGAGACCUAUCUAUACAACCUACUACCAGA, the “pre-steady-state target cleavage rate” value in test [1] was 0.104 ± 0.016; in test [2], 0.00327 ± 0.0026.
For GGAGACCAUACUUUACAACCUACUACCUGA the same measures were 0.0887 ± 0.018 and 0.00591 ± 0.0031.
For GGAGACCAUAUAUACAACCUACUACCUCA the same measures were 0.05 ± 0.0081 and 0.00541 ± 0.0043.
The corresponding values for GGAGAGGAUACUAUACAACCUACUAUCCUCA are 0.0143 ± 0.0055 and 0.00536 ± 0.0025.
Turning to GGAGAGGAUACUAUACAACCUACUACUCUCA, the “pre-steady-state target cleavage rate” value was 0.123 ± 0.015 in test [1] and 0.00775 ± 0.0031 in test [2].
For GGAGAGGAUACUAUACCACCUACUACCUCA the same measures were 0.212 ± 0.019 and 0.00648 ± 0.003.
For GGAGACCAUACUAUACAUCCUACUACCUGA the same measures were 0.23 ± 0.034 and 0.00312 ± 0.0018.
For GGAGACGAUCACUAUACAACCUACUACCUCA the same measures were 0.131 ± 0.019 and 0.0768 ± 0.029.
GGAGUGGAUACUAUACAACCUACUAACUCA: the entries for the “pre-steady-state target cleavage rate” value in test [1] and in test [2] were 0.018 ± 0.005 and 0.00991 ± 0.0043, respectively.
For GGAGACGAUACUAUACAGCCUACUACCUCA the same measures were 0.16 ± 0.015 and 0.0104 ± 0.0039.
Turning to GGAGACGAUUCUAUACAAGCUACUACCUCA, the results for the “pre-steady-state target cleavage rate” value in test [1] and in test [2] were 0.239 ± 0.01 and 0.00369 ± 0.003, respectively.
For GGAGACCUUACUAUACAUCCUACUACCACA the same measures were 0.246 ± 0.02 and 0.0038 ± 0.0032.
For GGAGAGGAUAGUAUACAACCUUCUACCUCA the same measures were 0.00649 ± 0.004 and 0.00304 ± 0.0024.
The corresponding values for GGAGAGGAUACUAUACAACCUACUACAUCA are 0.0431 ± 0.0077 and 0.00573 ± 0.0027.
As to GGAGACCAUACUAUACAAGCUACUACCUCA, the “pre-steady-state target cleavage rate” value in test [1] came to 0.253 ± 0.02; in test [2] it was 0.00377 ± 0.0015.
For the sequence GGAGAGGAUACUAUACAACGUACUACCUCA, the “pre-steady-state target cleavage rate” value came to 0.0143 ± 0.003 in test [1] and 0.0053 ± 0.0021 in test [2].
GGAGACCUAACUAUACAACCUACUACAUCA: the results for the “pre-steady-state target cleavage rate” value in test [1] and in test [2] were 0.0477 ± 0.014 and 0.0146 ± 0.0083, respectively.
For GGAGACCAUACUAUACUACCUACUUCCUCA the same measures were 0.0579 ± 0.011 and 0.00301 ± 0.0023.
For GGAGACGAUACUAUACAACCUAGUUCCUCA the same measures were 0.00516 ± 0.0038 and 0.00305 ± 0.0018.
For GGAGUGGAUACUAUACAACCUACUACGACA the same measures were 0.0497 ± 0.008 and 0.00539 ± 0.0025.
GGAGACCUAAUUAUACAACCUACUACCUCA: the entries for the “pre-steady-state target cleavage rate” value in test [1] and in test [2] were 0.0979 ± 0.011 and 0.0144 ± 0.0065, respectively.
The corresponding values for GGAGUGGAUACUAUACAACCUACUACCUCCA are 0.223 ± 0.011 and 0.274 ± 0.077.
GGAGUGGAUACUAUUCAACCUACUACCUCA: the “pre-steady-state target cleavage rate” value in test [1] turned out to be 0.179 ± 0.0081; in test [2], 0.0119 ± 0.0052.
For GGAGACGAUACUAUAGAACCUACUACGUCA the same measures were 0.0644 ± 0.013 and 0.002 ± 0.0014.
For GGAGAGGUUACUAUUCAACCUACUACCUCA the same measures were 0.164 ± 0.0098 and 0.00359 ± 0.0029.
Consider GGAGAGGAUACUUUACAACCUACUUCCUCA, for which the “pre-steady-state target cleavage rate” value in test [1] came to 0.00524 ± 0.0027; in test [2], 0.00239 ± 0.0024.
As for GGAGACCUUACUAUACAAGCUACUACCACA, the “pre-steady-state target cleavage rate” value in test [1] was 0.266 ± 0.023; in test [2], 0.00275 ± 0.0027.
On to GGAGACGAUACUAUACAACCUACUACAUCA, for which the “pre-steady-state target cleavage rate” value in test [1] came to 0.0978 ± 0.015; in test [2], 0.0059 ± 0.0024.
The corresponding values for GGAGACGAUACUAAACAACCAACUACCUCA are 0.00769 ± 0.0028 and 0.0024 ± 0.0017.
For GGAGUGGAUACUAUACAACCUAAUACCUCA the same measures were 0.0398 ± 0.0071 and 0.00389 ± 0.0016.
With GGAGUGGAUACUAUGCAACCUACUACCUCA, the “pre-steady-state target cleavage rate” value amounted to 0.192 ± 0.009 in test [1] and 0.09 ± 0.035 in test [2].
Turning to GGAGAGGAUACUAUAACAACCUACUACCUCA, the “pre-steady-state target cleavage rate” value in test [1] was found to be 0.161 ± 0.012; in test [2], 0.0661 ± 0.025.
The corresponding values for GGAGAGGAUACAAUACAACGUACUACCUCA are 0.0139 ± 0.003 and 0.00326 ± 0.002.
For GGAGAGGAUCACUAUACAACCUACUACCUCA the same measures were 0.086 ± 0.019 and 0.00867 ± 0.0051.
The corresponding values for GGAGAGGCUACUAUACAACCUACUACCUCA are 0.182 ± 0.017 and 0.0629 ± 0.022.
Take GGAGACGAUUCUAUACAACCUACUUCCUCA: the “pre-steady-state target cleavage rate” value was found to be 0.0941 ± 0.016 in test [1] and 0.00271 ± 0.0022 in test [2].
For GGAGACGAUACUAUAGAACCUACUUCCUCA the same measures were 0.0055 ± 0.0044 and 0.00251 ± 0.0022.
The corresponding values for GGAGACGAUAGCUAUACAACCUACUACCUCA are 0.0779 ± 0.0075 and 0.0112 ± 0.0049.
GGAGACGAUACUAUACAACCUACAUACCUCA: the “pre-steady-state target cleavage rate” value stood at 0.153 ± 0.016 in test [1] and 0.00413 ± 0.0021 in test [2].
The corresponding values for GGAGACCAUACUAUACAACCUACAUCCUCA are 0.1 ± 0.014 and 0.00325 ± 0.0028.
For GGAGAGGAAACUAUUCAACCUACUACCUCA the same measures were 0.172 ± 0.021 and 0.013 ± 0.0061.
The corresponding values for GGAGACCUAACUAUACAACCUACUACCGUCA are 0.15 ± 0.034 and 0.0162 ± 0.0091.
As for GGAGACCAAACUAUACAUCCUACUACCUCA, the “pre-steady-state target cleavage rate” value in test [1] is 0.168 ± 0.034; in test [2] it was 0.0348 ± 0.013.
The corresponding values for GGAGACGAUACUAUAUCAACCUACUACCUCA are 0.123 ± 0.013 and 0.0198 ± 0.0082.
With GGAGACCAGACUAUACAACCUACUACCUCA, the “pre-steady-state target cleavage rate” value in test [1] was 0.193 ± 0.06; in test [2], 0.00856 ± 0.0055.
For GGAGUGGGUACUAUACAACCUACUACCUCA the same measures were 0.148 ± 0.01 and 0.00924 ± 0.0037.
For “GGAGACCUUACUAUACAACCUACUACCUCG [g2:g22:cont:t1G]” the same measures were 0.173 ± 0.015 and 0.062 ± 0.022.
The corresponding values for GGAGACGAUACUUUACAACCUACUACCUGA are 0.117 ± 0.021 and 0.00356 ± 0.0024.
Consider GGAGACCAUACUAUGCAACCUACUACCUCA, for which the “pre-steady-state target cleavage rate” value in test [1] came to 0.174 ± 0.019; in test [2] it was 0.0164 ± 0.0068.
With GGAGACGAUACAUAUACAACCUACUACCUCA, the “pre-steady-state target cleavage rate” value in test [1] stood at 0.111 ± 0.013; in test [2], 0.00804 ± 0.0033.
For GGAGUGGAUACUAUAGAACCUACAACCUCA the same measures were 0.0134 ± 0.0034 and 0.00234 ± 0.0015.
For GGAGACCUAUGUUAUACAACCUACUACCUCA the same measures were 0.104 ± 0.01 and 0.0122 ± 0.0063.
Take GGAGACCUAACUAUACAUCCUACUACCUGA: the entries for the “pre-steady-state target cleavage rate” value in test [1] and in test [2] were 0.116 ± 0.039 and 0.00344 ± 0.0029, respectively.
As for GGAGAGGAUACUAUACAACCUACCUACCUCA, the entries for the “pre-steady-state target cleavage rate” value in test [1] and in test [2] were 0.142 ± 0.013 and 0.00412 ± 0.0014, respectively.
For GGAGUGGUUACUAUACAACCUACUACCUCA the same measures were 0.186 ± 0.0089 and 0.00957 ± 0.004.
The corresponding values for GGAGAGGAUACUAUACAACCUACUACCCCA are 0.119 ± 0.02 and 0.00713 ± 0.0022.

For the origin of these results see the supplement of paper PMC10338343.
